Screening results from PubChem.
Hits are enriched below; roughly 7% of the tested compounds scored in any of these assays.
ADAM17 inh – ADAM17 inhibitors, primary screen, biochemical, QFRET; inhibition, % at 6.95 µM; recombinant ADAM17, EDANS/DABCYL FRET peptide cleavage; Disintegrin and metalloproteinase domain-containing protein 17 (Homo sapiens), P78536; AID 720648, 2013; 0.83% of 370,000 active;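 active = inhibition above the mean of compounds lying between control limits plus 3 SD, set per campaign, cut at about 8.5% in these data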;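 note: 0% = DMSO-only wells as the low control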
ADAM10 inh – human ADAM10 inhibitors, primary screen, biochemical, QFRET, HTS; Disintegrin and metalloproteinase domain-containing protein 10 (Homo sapiens), O14672; 0.62% of 370,000 active; recombinant ADAM10, EDANS/DABCYL FRET peptide cleavage, 3 h; AID 720582, 2013; inhibition, % at 7 µM;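 active = inhibition above a per-campaign cutoff equal to the mean of compounds falling between control-based bounds plus 3 SD, cut at about 20% in these data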;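 note: 0% = DMSO wells while the 100% control is not disclosed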
Target sequence (O14672 214-748 limits assumed): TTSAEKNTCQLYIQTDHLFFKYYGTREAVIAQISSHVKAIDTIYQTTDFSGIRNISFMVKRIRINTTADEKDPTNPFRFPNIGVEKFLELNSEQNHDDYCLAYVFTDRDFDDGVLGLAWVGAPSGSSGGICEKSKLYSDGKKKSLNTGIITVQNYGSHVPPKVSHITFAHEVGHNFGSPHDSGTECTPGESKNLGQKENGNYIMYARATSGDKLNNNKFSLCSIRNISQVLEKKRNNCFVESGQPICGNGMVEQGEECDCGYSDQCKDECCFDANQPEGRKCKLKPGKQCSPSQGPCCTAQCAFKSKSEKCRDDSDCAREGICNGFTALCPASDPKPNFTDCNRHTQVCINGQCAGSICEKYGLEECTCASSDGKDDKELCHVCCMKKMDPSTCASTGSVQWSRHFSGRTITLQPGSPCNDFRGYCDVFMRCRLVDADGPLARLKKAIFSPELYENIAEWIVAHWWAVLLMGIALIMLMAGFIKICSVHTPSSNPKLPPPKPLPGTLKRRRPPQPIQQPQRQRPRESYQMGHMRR
rCAG binder – binders of r(CAG) RNA repeats, primary screen, biochemical, fluorescence | r(CAG) RNA repeat, TO-PRO-1 dye displacement fluorescence | inhibition, % at 3 µM | 1.3% of 370,000 active;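 active = inhibition above the plate cutoff, the mean of all test compounds on that plate plus 3 SD, cut at about 35% in these data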;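 note: 0% = DMSO alone and 100% = 100 µM mitoxantrone as full dye displacement; higher means more dye released from RNA so lower well fluorescence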
NR3A LBD binder – binders of NR3A ligand-binding domain, primary screen, biophysical, differential scanning fluorimetry, uHTS | NR3A LBD differential scanning fluorimetry, Tm shift; 0% = protein alone, 100% = glycine-bound protein | Tm shift relative to glycine control, % at 25 µM | AID 1259313, 2017 | 2.5% of 340,000 active | Glutamate receptor ionotropic, NMDA 3A (GRIN3A) ligand-binding domain;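 active = melting temperature shift of at least 10% of the positive control shift, at one fixed dose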
AHR activator – AHR activators, primary screen, cell-based, luminescence, luciferase reporter, human; 2.5% of 320,000 active; Aryl hydrocarbon receptor (Homo sapiens), P35869; AHR-responsive luciferase reporter cells; AID 2796, 2010; activation, % at 5 µM; in the data active = activation above about 47%;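 note: 0% = vehicle wells and 100% = reference agonist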
KLK7 zymogen act – proKLK7 zymogen activators, primary screen, biochemical, fluorescence intensity. Kallikrein-7 (Homo sapiens), P49862. 0.9% of 370,000 active. activation, % at 7 µM. purified proKLK7, EDANS-DABCYL substrate fluorescence; 100% is mature enzyme control, 0% vehicle;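 active = activation above the mean of all tested compounds plus 3 SD, computed per campaign excluding outliers beyond control limits, cut at about 13% in these data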
ADAM10 confirm – human ADAM10 inhibitors, confirmation, biochemical, QFRET, triplicate | shares compounds with ADAM10 inh | ADAM10 QFRET peptide cleavage, EDANS fluorescence | inhibition, % at 6.95 µM | 1% of 2,100 active | AID 743208, 2013;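 active = inhibition above about 20% chosen separately for each screening run, limit read from the data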;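 note: 0% = DMSO wells and 100% = marimastat wells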
ADAM17 counter – ADAM17 inhibitors, counter-screen for ADAM10 exosite inhibitor project, biochemical, QFRET, high throughput; shares compounds with ADAM10 inh; ADAM17 QFRET peptide cleavage, EDANS fluorescence; inhibition, % at 6.95 µM; 0.5% of 2,100 active;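 active = mean triplicate inhibition above the solvent-only control wells' mean plus 3 SD, cut at about 12% in these data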;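 note: 0% = DMSO wells and 100% = marimastat wells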
* hit, by the source's call.

Screening CCCC1=Nc2cc(C(=O)NCCCOC(C)C)ccc2Sc2ccccc21 returned ADAM17 inh 8, ADAM10 inh 21*, rCAG binder -4, NR3A LBD binder -4, AHR activator 6, KLK7 zymogen act 0, ADAM10 confirm 7 and ADAM17 counter 2.
Screening CC(C)c1ccc(OCC(=O)NCc2ccccc2)cc1 returned ADAM17 inh 0, ADAM10 inh 78*, rCAG binder -7, NR3A LBD binder -2, AHR activator 15, KLK7 zymogen act 0, ADAM10 confirm 0 and ADAM17 counter 0.
For Cc1nn(CCCC(=O)Nc2sc3c(c2C#N)CCC3)c(C)c1[N+](=O)[O-] the results were ADAM17 inh -1, ADAM10 inh 3, rCAG binder 3, NR3A LBD binder 0, AHR activator 7 and KLK7 zymogen act 0.
COc1ccccc1-c1csc(C(O)c2cccc(Cl)c2)n1 (centres undefined) was read as ADAM17 inh 8, ADAM10 inh 23*, rCAG binder 3, KLK7 zymogen act 1, ADAM10 confirm 6 and ADAM17 counter 2.
`O=C(CSc1ncn[nH]1)Nc1nc(-c2ccccc2)ns1` gave ADAM17 inh 2, ADAM10 inh 8, rCAG binder -2, NR3A LBD binder -3, AHR activator 29 and KLK7 zymogen act 1.
O=C(NC1CCCCN(Cc2ccc(Cl)cc2)C1=O)C(c1ccccc1)c1ccccc1 (centres undefined) was read as ADAM17 inh 4, ADAM10 inh 22*, rCAG binder 9, KLK7 zymogen act 0, ADAM10 confirm 6 and ADAM17 counter 4.
`CCOC(=O)c1c(NC(C)=O)sc(C(=O)NC2CCCC2)c1C` gave ADAM17 inh -2, ADAM10 inh -8, rCAG binder -2, NR3A LBD binder 1, AHR activator 30 and KLK7 zymogen act -1.
`COCCNC(=S)N1CCN(c2nc(-c3cccc(OC)c3)cs2)CC1` gave ADAM17 inh 5, ADAM10 inh 21*, rCAG binder -1, NR3A LBD binder -3, AHR activator 3, KLK7 zymogen act 0, ADAM10 confirm 1 and ADAM17 counter 0.
`CC1CN(C(=O)CCNC(=O)c2ccccc2Cl)CC(C)O1` (centres undefined) gave ADAM17 inh -3, ADAM10 inh -5, rCAG binder 0, NR3A LBD binder 1, AHR activator 0 and KLK7 zymogen act 0.
`COCCSc1nnc(-c2cccnc2)n1Cc1ccccc1` gave ADAM17 inh 1, ADAM10 inh 2, rCAG binder 1 and KLK7 zymogen act 0.
Screening CC(C)C[C@H]1COc2cccc(N3CCOCC3)c2S(=O)(=O)N1 returned ADAM17 inh -2, ADAM10 inh -8, rCAG binder 0 and KLK7 zymogen act 0.
Cc1ccccc1Nc1nc(Nc2ccccc2C)nc(SC2=NCCS2)n1 was read as ADAM17 inh 7, ADAM10 inh 20*, rCAG binder 4, NR3A LBD binder -7, AHR activator 5, KLK7 zymogen act 0, ADAM10 confirm 6 and ADAM17 counter 2.
For Cc1nc(-c2cccc(NC(=O)c3ccco3)c2)cs1 the results were ADAM17 inh -2, ADAM10 inh -8, rCAG binder -2, NR3A LBD binder -9 and KLK7 zymogen act 0.
Cc1cc(C)c(O)c(-c2cc(C(=O)Nc3ccc(S(=O)(=O)N4CCOCC4)cc3)[nH]n2)c1 was read as ADAM17 inh 8, ADAM10 inh 21*, rCAG binder 27, NR3A LBD binder 23*, AHR activator -2, KLK7 zymogen act 0, ADAM10 confirm 6 and ADAM17 counter 2.
Cc1cc(C)cc(NC(=O)c2cccc(NC(=O)c3ccco3)c2)c1 was read as ADAM17 inh -1, ADAM10 inh 8, rCAG binder 2, NR3A LBD binder 1, AHR activator 17 and KLK7 zymogen act 0.
`Oc1cc2c(cc1C(c1ccc(Cl)c(Cl)c1)N1CCCC1)OCO2` (centres undefined) gave ADAM17 inh 8, ADAM10 inh 27*, rCAG binder 10, NR3A LBD binder 40*, KLK7 zymogen act 0, ADAM10 confirm 19 and ADAM17 counter 6.
For CCOC(=O)c1c(N)sc(C(O)(C(F)(F)F)C(F)(F)F)c1-c1ccc(F)cc1 the results were ADAM17 inh 11*, ADAM10 inh 24*, rCAG binder 2, NR3A LBD binder 0, AHR activator 7, KLK7 zymogen act 0, ADAM10 confirm 6 and ADAM17 counter 2.
CCN(CC)C(=O)[C@H]1C[C@@H]2[C@H](C[C@@H](c3ccccc3)[C@H]1C)N(c1ccc(F)cc1)C(=O)N2CCCOc1ccccc1 was read as ADAM17 inh 6, ADAM10 inh 3, rCAG binder 5 and KLK7 zymogen act 1.
`Cc1noc(C)c1COc1cccc(C(=O)OCCOc2ccc(F)cc2)c1` gave ADAM17 inh 5, ADAM10 inh 26*, rCAG binder 4, NR3A LBD binder 5, AHR activator -2, KLK7 zymogen act 1, ADAM10 confirm 4 and ADAM17 counter 1.
`Cc1cc(Br)ccc1NC(=O)CN(C)C(=O)C1CCN(c2ncnc3sc(C)c(C)c23)CC1` gave ADAM17 inh 1, ADAM10 inh 1, rCAG binder -1, NR3A LBD binder -4 and KLK7 zymogen act 0.
CC(C)CC(COCc1ccc(C(F)(F)F)cc1)N1CCN(C(=O)c2ccc(C(F)(F)F)cc2)CCC1=O (centres undefined) was read as ADAM17 inh 7, ADAM10 inh 27*, rCAG binder 0, NR3A LBD binder -13, AHR activator -2, KLK7 zymogen act 0, ADAM10 confirm 0 and ADAM17 counter 1.
